Source: PubChem BioAssay
The list is not random: actives were taken first. Their share in the collection is about 3.5%.
MITF inh: inhibitors of human MITF; O75030; AlphaScreen MITF homodimerization, bead proximity signal; inhibition, % at 2.6 µM; hit rate 0.91% among 650,000; AID 1259374; in the data active = inhibition above about 50%;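 note: 0% = vehicle wells with protein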
FBW7 activator: activators of human E3 ligase FBW7 | Q969H0 | AlphaScreen FBW7–phospho-cyclin E peptide binding, activator screen | normalized activity (activation), % at 26.1 µM | hit rate 0.13% among 650,000 | AID 1259310; in the data active = normalized activity above about 1.9%;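 note: purified mutant Fbw7 with reduced substrate affinity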
GPR151 activ: activates the human receptor GPR151 | PathHunter beta-arrestin GPR151 cells, luminescence | activation, % at 11.2 µM | hit rate 1% among 650,000 | AID 1508602; in the data active = activation above about 4.9%;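 note: 0% = median of compound wells and 100% = cells with positive control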
Target sequence (Q8TDV0 whole entry, looked up): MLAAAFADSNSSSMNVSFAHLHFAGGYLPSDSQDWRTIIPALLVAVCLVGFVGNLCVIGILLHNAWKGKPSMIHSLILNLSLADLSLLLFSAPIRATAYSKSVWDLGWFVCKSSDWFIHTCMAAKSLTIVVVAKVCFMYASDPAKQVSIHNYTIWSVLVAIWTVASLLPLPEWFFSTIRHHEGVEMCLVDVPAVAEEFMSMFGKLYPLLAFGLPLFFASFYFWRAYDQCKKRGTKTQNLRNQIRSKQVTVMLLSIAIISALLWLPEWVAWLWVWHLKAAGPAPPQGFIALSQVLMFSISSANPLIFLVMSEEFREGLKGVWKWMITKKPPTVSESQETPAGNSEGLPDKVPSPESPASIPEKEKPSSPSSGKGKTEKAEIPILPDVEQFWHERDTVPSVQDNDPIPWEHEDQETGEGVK
TEAD-YAP block: TEAD-YAP interaction inhibition. HEK-TIYL cells, TEAD-Gal4/YAP UAS-luciferase luminescence. inhibition, % at 9.12 µM. hit rate 1.4% among 640,000; in the data active = inhibition above about 32%;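 note: 0% = median of test compound wells and 100% = reference inhibitor wells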
GPR151 confirm: confirmation of human GPR151 activators | shares compounds with GPR151 activ | GPR151 PathHunter beta-arrestin cells, luminescence, 90 min; % of EA-reagent control over plate median | activation, % at 11.2 µM | 6,700 tested, under 10 active;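 active = mean percent activation across replicates above the confirmation screen cutoff of 4.91%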
GPR119 counter: counter-screen for GPR151 activators: effect on human GPR119; shares compounds with GPR151 activ; GPR119 PathHunter beta-arrestin cells, luminescence, 90 min; 0 = compound-well median, 100 = enzyme-acceptor control; activation, % at 11.2 µM; hit rate 0.3% among 6,700;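 active = mean percent activation in the counterscreen above 29.09%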;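 note: counterscreen on off-target GPR119 to flag nonselective hits from the GPR151 activator screen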
The depositor's hits bear a star; . = no result shown.

SMILES	MITF inh	FBW7 activator	GPR151 activ	TEAD-YAP block	GPR151 confirm	GPR119 counter
CCn1c(N)c(C(=O)NCC2CCCO2)sc1=S (stereo not given)	-18.1	0.1	5.6*	-4.7	0.8	7.2
O=c1cc(Cc2ccccc2)nc2c(-c3ccccc3)c[nH]n12	2.6	-0.4	7.4*	16.3	1.0	4.8
CC(C)CCNC(=O)c1ccc(N(Cc2ccccc2Cl)S(C)(=O)=O)cc1	23.8	0.2	7.9*	-2.4	0.0	-7.1
Cc1ccc(Nc2nc(N3CCOCC3)nc3c2cnn3C)c(C)c1	1.7	-0.1	5.4*	-2.4	-0.1	3.9
CCc1nc2nc(C)cc(NCc3ccccc3OC)n2n1	-10.4	-0.1	0.5	-2.4	.	.
CC(C)C[C@@H](NC(=O)OCC1c2ccccc2-c2ccccc21)C(=O)O	-4.6	-0.1	7.8*	.	-0.7	-5.8
O=C(CCOc1ccccc1)Nc1ccnn1C1CCN(C(=O)CCc2ccccc2)CC1	0.6	0.0	5.7*	-6.3	0.2	5.1
CC(C(=O)Nc1cccc([N+](=O)[O-])c1)N1C(=O)C2C3C=CC(C4CC34)C2C1=O (stereo not given)	8.7	0.1	8.6*	-1.3	-0.3	-9.3
O=C1COc2cc(-c3c(NC4CCCCC4)c(=O)c3=O)ccc2N1	3.6	0.0	14.1*	-5.7	-0.3	-1.6
Cn1cc(S(=O)(=O)NCCC(c2ccccc2)c2ccccc2)c(=O)n(C)c1=O	10.6	1.2	4.9*	0.0	0.4	5.8
O=C(Nc1cc(Cl)ccc1Oc1ccc2ccccc2c1Br)c1cc(Cl)cc(Br)c1O	9.8	-0.1	1.4	-0.9	.	.
CCCN1C(=O)/C(=C2/C(=O)N(C)c3ccccc32)SC1=S	3.0	-0.1	-0.1	5.5	.	.
C=CCN1C(=O)c2oc3ccccc3c(=O)c2C1c1ccc(O)c(OC)c1 (stereo not given)	2.4	0.2	0.9	-3.7	.	.
CC1CC(C)CN(C(=O)c2cc(-c3cccnc3)nc3ccccc23)C1 (stereo not given)	8.6	0.2	0.1	-2.3	.	.
CC1(C)C=C(c2ccc(O)cc2O)CC(C)(C)N1	-16.8	-0.1	-0.1	4.0	.	.
COc1ccc(NC(=O)COc2ccc(C3C(C#N)=C(N)Oc4n[nH]c(C)c43)cc2)cc1 (stereo not given)	9.5	0.0	10.0*	-6.6	0.9	-7.7
COc1ccc(C2C=C(c3ccc(Cl)cc3)Nc3nc(CCCO)nn32)cc1 (stereo not given)	-1.1	0.0	6.1*	12.4	1.7	4.7
O=C(C1CCN(Cc2ccccc2O)CC1)N1CCc2ccccc2C1	37.9	0.0	0.4	14.8	.	.
CC(=O)N1CCC(Oc2ccc(C(=O)NCCc3ccccc3)cc2)CC1	-16.1	0.2	3.3	-15.2	.	.
CC1(C)c2ccccc2N(CC(=O)NCc2ccc(Cl)cc2)C12C=Cc1cc([N+](=O)[O-])ccc1O2 (stereo not given)	10.3	-0.1	6.3*	-5.5	-1.0	-4.4
Cc1ccc2nc(-c3ccc(NC(=O)Cc4ccccc4)cc3)sc2c1	-4.5	-0.4	0.6	-17.6	.	.
c1cc2c(cc1CN1CCN(c3nc(NC4CC4)c4ncn(C5CCCCC5)c4n3)CC1)OCO2	14.5	-0.3	0.3	3.5	.	.
C/C(=N\Nc1ccccc1[N+](=O)[O-])N1C(=O)c2ccccc2C1=O	2.6	-0.4	-0.6	-17.3	.	.
Cc1ccc(-c2nc(N)sc2C)cc1C	30.5	1.0	-0.1	-0.3	.	.
CC(NS(=O)(=O)c1cc(Cl)ccc1Cl)C(N)=O (stereo not given)	5.7	-0.2	5.2*	-2.1	-0.4	-1.9
SMILES	MITF inh	FBW7 activator	GPR151 activ	TEAD-YAP block	GPR151 confirm	GPR119 counter
CCOc1ccc(C2NC(=S)NC(C)=C2C(=O)Nc2ccc(C)cc2C)cc1 (stereo not given)	13.1	0.1	-0.5	6.1	.	.
N#Cc1c(-c2ccccc2)cc(-c2ccccc2)nc1SCC(=O)c1ccccc1	-8.9	-0.1	-1.2	2.6	.	.
c1nc(NCc2ccc(CN3CCOCC3)cc2)c2c3c(sc2n1)CCC3	-0.7	0.1	6.3*	32.5*	0.8	-6.0
COc1ncc(-c2nccnc2N2CCN(CCO)CC2)c(OC)n1	2.4	0.0	-0.1	-3.7	.	.
CN(C)c1ccc(C2/C(=C(/O)c3ccc(F)cc3)C(=O)C(=O)N2CCCCCC(=O)O)cc1 (stereo not given)	6.3	0.3	0.1	-6.4	.	.
COCCCNc1ncnc2sc(C)cc12	-1.2	-0.1	1.5	17.4	.	.
CCOc1ccc2c(c1)c(=O)c(C(=O)c1ccccc1)cn2CC(=O)Nc1ccccc1	13.8	-0.1	6.3*	-5.0	-0.1	1.3
Cc1noc(/C=C/c2cccs2)c1S(=O)(=O)N1CCCC(C(=O)N2CCCCC2)C1 (stereo not given)	2.1	-0.1	5.0*	-1.9	0.4	5.2
COc1cc(-c2ccc(NC(=O)C3CCCO3)c(OC)c2)ccc1NC(=O)C1CCCO1 (stereo not given)	-4.2	-0.3	3.8	-7.1	.	.
COc1ccc(OC)c(-c2cc(C(=O)N/N=C/c3c(C)nn(-c4ccccc4)c3C)[nH]n2)c1	17.2	0.1	5.2*	0.8	0.4	-4.9
COc1cccc(C(=O)N2CCN(Cc3ccc4ccccc4c3)CC2)c1	7.0	-0.3	-0.8	9.4	.	.
Cc1cccc(C(=O)NNC(=O)/C=C/C(=O)O)c1	-1.4	0.0	9.2*	-44.2	-0.7	-8.3
S=c1c2c([nH]c3ccccc13)CCCC2	6.8	0.4	-0.8	4.1	.	.
CC(=O)c1c(C)[nH]c(C(=O)OCCOc2ccc(Br)cc2)c1C	1.3	-0.1	-0.3	-1.7	.	.
COc1ccc(N=C2SC(CC(=O)Nc3ccc(OC)cc3OC)C(=O)N2C)cc1 (stereo not given)	-3.8	-0.1	6.6*	-0.3	3.6	2.3
CC1Cc2cc(/C=C/c3[nH]c(=O)[nH]c(=O)c3[N+](=O)[O-])ccc2O1 (stereo not given)	-5.1	-0.5	-1.6	11.3	.	.
CCOC(=O)N1CCN(C(=O)CSc2ccc(-c3cccnc3)nn2)CC1	6.8	0.9	4.9*	9.1	0.7	6.0
COc1ccc(CC(=O)NNC(=O)CSc2nc(C)c(C)c(=O)[nH]2)cc1	8.4	0.0	6.3*	4.9	-0.3	-6.3
CC(C(=O)O)N1C(=O)c2ccc(Br)cc2C1=O (stereo not given)	-4.7	-0.1	2.2	-2.6	.	.
Cc1ccccc1OCC(=O)N/N=C/c1ccc(F)cc1	12.2	0.1	0.6	-1.7	.	.
O=[N+]([O-])c1ccc(N2CCN(c3ncnc4c3c(-c3ccccc3)cn4-c3ccc(Br)cc3)CC2)cc1	-2.2	-0.1	5.0*	-1.8	0.5	0.3
COc1ccccc1C(=O)Nc1nnc(-c2ccc(Cl)cc2)o1	-2.1	-0.1	5.5*	-18.2	0.4	4.8
O=c1cc(-c2ccccn2)c2ccc(OCc3ccccn3)cc2o1	9.1	0.0	0.0	0.1	.	.
CCOC(=O)c1c(C)c(C(=O)NCCc2ccc(OC)c(OC)c2)c(C)n1C	0.2	-0.2	-0.2	0.9	.	.
